# From PubChem BioAssay AID686922 (National Center for Advancing Translational Sciences (NCATS), 2013)
# Where “and” joins values, the source holds several entries; their conditions need not be identical. Equal values may be shown once. Inconclusive results are not listed. Calls of active or inactive are those of the source. Calls follow the shape of the dose curve; as a rule, active = well fitted inhibition curve with a large enough effect; inconclusive = small, poorly fitted or top-dose-only effect; inactive = no such curve, though single readings can be large or run the other way.
# Assay: qHTS screen for inhibitors of ELG1-dependent DNA repair in human embryonic kidney (HEK293T) cells expressing luciferase-tagged ELG1: MMS Viability Assay for probe SAR
# Conditions: HEK293T ELG1-luc + MMS viability, CellTiter-Glo, 16 h; series mostly up to 46.1 µM; activity change, negative = lower viability: at the top concentration
# Description: Cancer cells divide rapidly compared to normal cells in the body. During cell division, cancer cells need to duplicate their genome by DNA replication. The failure of genome duplication leads to cancer cells' death. Therefore, inhibitors of DNA replication could specifically kill cancer cells. Based on this concept, many chemotherapeutic agents were developed and have been used to treat cancer patients. However, there are a limited number of agents available in the clinical setting, and some of those that do exist have low efficacy and severe side effects. Therefore, if we can find the compounds that effectively block DNA replication either by directly damaging DNA or by inhibiting other cellular mechanisms, the options for cancer treatment will be broadened. With this in mind, we developed a quantitative high-throughput ELG1-luciferase reporter gene assay. Small molecules that specifically block ELG1 function in response to DNA damage can be identified by monitoring the suppression of luciferase activity. Since ELG1 defines a pathway for repairing DNA damage, agents blocking ELG1 function can be used to sensitize cancer cells to chemotherapeutic agents whose mechanism of action involves the induction of DNA damage. Cytotoxicity of the active compounds in the ELG1 qHTS assay with MMS stimulation (AID 493125) was assessed using the CellTiter-Glo Luminescent Cell Viability Assay kit (Promega, USA). CellTiter-Glo measures the intracellular ATP present in metabolically active cells using Ultra-Glo as the luciferase to detect ATP levels. In brief, the luciferase in the buffer catalyzes the oxidation of luciferin to oxyluciferin and light which is dependent on ATP. […] DMSO and wells with media alone were used as positive and negative controls, respectively. Inactivity to this assay is the desirable outcome. NIH Molecular Libraries Probe Production Network [MLPCN] NIH Chemical Genomics Center [NCGC] MLPCN Grant: R03 MH092164 Assay Provider: Kyungjae Myung, NHGRI, NIH
# ELG1-luc HEK293T cells will be seeded in 1536-well plates at a density of 2,000 cells/well. Approximately 5 hours after plating, compounds will be added to the plate by pin tool transfer and MMS will be added by FRD dispenser (final concentration of MMS = 10 µM). 16 hours following the addition of the compounds, cell viability will be measured using CellTiter Glo.
SMILES,"activity change, negative = lower viability",Potency
Cc1cc(-c2nc(Nc3ccc(F)c(F)c3)c3ccccc3n2)ccn1,5.15% (inactive),–
Nc1cc(-c2nc(Nc3ccc(F)c(F)c3)c3ccccc3n2)ccn1,11.4% (inactive),–
Cc1cnccc1-c1nc(Nc2ccc(F)c(F)c2)c2ccccc2n1,-5.06% (inactive),–
Fc1ccc(Nc2nc(-c3ccnc(N4CCCCC4)c3)nc3ccccc23)cc1F,3.34% (inactive),–
O=[N+]([O-])c1ccc(-c2nc(Nc3ccc(F)c(F)c3)c3ccccc3n2)cc1,-10.1% (inactive),–
COc1cnccc1-c1nc(Nc2ccc(F)c(F)c2)c2ccccc2n1,–,16.6 µM (active)
Fc1cc(Nc2nc(-c3ccncc3)nc3ccccc23)ccc1-n1cncn1,–,inactive
Fc1ccc(-c2nc(-c3ccncc3)nc3ccccc23)cc1F,-13.7% (inactive),–
O=c1cc(-c2nc(Nc3ccc(F)c(F)c3)c3ccccc3n2)cc[nH]1,9.88% (inactive),–
COc1ccc(-n2c(C)c(C(C)=O)c3cc(O)ccc32)cc1,12.3% (inactive),–
COc1ccc(-n2c(C)c(C(C)=O)c3ccccc32)cc1,–,inactive
Cc1nc2ccc(Nc3nc(-c4ccncc4)nc4ccccc34)cc2s1,-3.61% (inactive),–
Fc1cc(Nc2nc(-c3ccncc3)nc3ccccc23)ccc1-c1ccc(F)c(F)c1F,3.54% (inactive),–
Fc1ccc(Nc2nc(-c3ccncc3)nc3ccccc23)cc1F,-6.97% (inactive),–
COc1cc(Nc2nc(-c3ccncc3)nc3ccccc23)ccc1N1CCN(C)CC1,4.02% (inactive),–
Fc1cc(Nc2nc(-c3ccncc3)nc3ccccc23)ccc1-c1cncnc1,13.8% (inactive),–
Oc1ccc(Nc2nc(-c3ccncc3)nc3ccccc23)cc1F,-27.3% (inactive),–
CN1CCN(c2ccc(Nc3nc(-c4ccncc4)nc4ccccc34)cc2F)CC1,-7.11% (inactive),–
Fc1cc(Nc2nc(-c3ccncc3)nc3ccccc23)ccc1-c1cc(F)c(F)c(F)c1,4.68% (inactive),–
Fc1cccc(Nc2nc(-c3ccncc3)nc3ccccc23)c1,-25.8% (inactive),–

SMILES,"activity change, negative = lower viability",Potency
Fc1ccc(Nc2cc(-c3ccccc3)nc(-c3ccncc3)n2)cc1F,-28.5% (inactive),–
CSc1ccccc1-c1ccc(Nc2nc(-c3ccncc3)nc3ccccc23)cc1F,-35.6% (inactive),–
COc1ccc(-c2ccc(Nc3nc(-c4ccncc4)nc4ccccc34)cc2F)cc1F,-27.8% (inactive),–
Fc1cccc(-c2ccc(Nc3nc(-c4ccncc4)nc4ccccc34)cc2F)c1,-21.1% (inactive),–
CCOC(=O)c1ccc2c(c1)c(C(C)=O)c(C)n2-c1ccc(OC)cc1,1.14% (inactive),–
COc1nccc(-c2nc(Nc3ccc(F)c(F)c3)c3ccccc3n2)c1Cl,-4.2% (inactive),–
COc1ccc(Nc2nc(-c3ccncc3)nc3ccccc23)cc1F,6.58% (inactive),–
COc1cc(Nc2nc(-c3ccncc3)nc3ccccc23)ccc1F,–,23.5 µM (active) and 20.9 µM (active)
Fc1cc(Nc2nc(-c3ccncc3)nc3ccccc23)ccc1-c1cccc(C(F)(F)F)c1,–,20.9 µM (active)
Fc1cc(Nc2nc(-c3ccncc3)nc3ccccc23)ccc1-c1ccc2[nH]ncc2c1,-12.3% (inactive),–
Cc1cc(-c2nc(Nc3ccc(F)c(F)c3)c3ccccc3n2)cc(C)n1,-8.79% (inactive),–
Fc1cc(Nc2nc(-c3ccncc3)nc3ccccc23)ccc1-c1cccc(OC(F)(F)F)c1,–,18.7 µM (active)
Fc1cc(Nc2nc(-c3ccncc3)nc3ccccc23)ccc1OCC(F)(F)F,-9.42% (inactive),–
Fc1cc(Nc2nc(-c3ccncc3)nc3ccccc23)ccc1-c1cn[nH]c1,-4.27% (inactive),–
Fc1ccc(Nc2nc(-c3ccncc3Cl)nc3ccccc23)cc1F,-3.34% (inactive),–
Fc1cc(Nc2nc(-c3ccncc3)nc3ccccc23)ccc1C(F)(F)F,–,7.43 µM (active) and 16.6 µM (active)
Fc1ccc(-c2ccc(Nc3nc(-c4ccncc4)nc4ccccc34)cc2F)c(F)c1,–,7.43 µM (active)
COc1cc(-c2nc(Nc3ccc(F)c(F)c3)c3ccccc3n2)cc(OC)n1,-75.3% (inactive),–
COc1ccc(-c2nc(Nc3ccc(F)c(F)c3)c3ccccc3n2)cc1,-27.9% (inactive),–
COc1cc(-c2nc(Nc3ccc(F)c(F)c3)c3ccccc3n2)c(F)cn1,–,23.5 µM (active)
